PubChem BioAssay AID1159580 (chemical genetic matrix, 2015)
Among all 5,500 compounds or so, about 2,000 (36%) were called active. Not shown: some 18% with an inconclusive outcome. Rule as the data show it: active = normalized growth mostly below about 0.91 (no sharp cut-off); inconclusive = no clear call, values can overlap the other calls; inactive = mostly above about 0.92. The list shows a part of the results.

Experiment: chemical genetic growth profiling, strain panel (AID 1159580);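 also: tested at 20 µM; growth read once vehicle control cultures reached saturation at 30 °C; 1 = growth at the plate median or of vehicle wells; lower values mean less growth of the strain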
Details: growth OD

Measured: normalized growth

CC1(C)C=Cc2c(cc3occ(-c4ccc5c(c4)OCO5)c(=O)c3c2O)O1
inactive: S. cerevisiae deletion strains, locus YAL013W, strain DEP1, active compounds read low 0.996 | S. cerevisiae deletion strains, locus YAL021C, strain ccr4, active compounds read low 0.931 | S. cerevisiae deletion strains, locus YAL026C, strain drs2, active compounds read low 0.995 | S. cerevisiae deletion strains, locus YAL030W, strain snc1, active compounds read low 0.938 | S. cerevisiae deletion strains, locus YBR009C, strain hhf1, active compounds read low 0.982 | S. cerevisiae deletion strains, locus YBR021W, strain FUR4, active compounds read low 1 | S. cerevisiae deletion strains, locus YBR171W, strain sec66, active compounds read low 0.998 | S. cerevisiae deletion strains, locus YBR229C, strain ROT2, active compounds read low 1.01 | S. cerevisiae deletion strains, locus YBR279W, strain paf1, active compounds read low 0.988 | S. cerevisiae deletion strains, locus YCL016C, strain dcc1, active compounds read low 0.994 | S. cerevisiae deletion strains, locus YCL029C, strain bik1, active compounds read low 1 | S. cerevisiae deletion strains, locus YCL061C, strain MRC1, active compounds read low 0.977 | S. cerevisiae deletion strains, locus YCL069W, strain vba3, active compounds read low 0.971 | S. cerevisiae deletion strains, locus YCR088W, strain abp1, active compounds read low 0.995 | S. cerevisiae deletion strains, locus YDL005C, strain med2, active compounds read low 0.998 | S. cerevisiae deletion strains, locus YDL035C, strain GPR1, active compounds read low 0.908 | S. cerevisiae deletion strains, locus YDL040C, strain nat1, active compounds read low 0.991 | S. cerevisiae deletion strains, locus YDL074C, strain BRE1, active compounds read low 1.01 | S. cerevisiae deletion strains, locus YDL101C, strain DUN1, active compounds read low 1.01 | S. cerevisiae deletion strains, locus YDL134C, strain PPH21, active compounds read low 0.923 | S. cerevisiae deletion strains, locus YDL185W, strain tfp1, active compounds read low 1 | S. cerevisiae deletion strains, locus YDL192W, strain arf1, active compounds read low 0.956 | S. cerevisiae deletion strains, locus YDR001C, strain nth1, active compounds read low 0.998 | S. cerevisiae deletion strains, locus YDR101C, strain arx1, active compounds read low 0.983 | S. cerevisiae deletion strains, locus YDR137W, strain rgp1, active compounds read low 1.04 | S. cerevisiae deletion strains, locus YDR159W, strain sac3, active compounds read low 1 | S. cerevisiae deletion strains, locus YDR162C, strain NBP2, active compounds read low 0.976 | S. cerevisiae deletion strains, locus YDR195W, strain ref2 1.01 | S. cerevisiae deletion strains, locus YDR318W, strain mcm21, active compounds read low 0.97 | S. cerevisiae deletion strains, locus YDR334W, strain swr1, active compounds read low 0.95 | S. cerevisiae deletion strains, locus YDR335W, strain msn5, active compounds read low 0.978 | S. cerevisiae deletion strains, locus YDR388W, active compounds read low 0.993 | S. cerevisiae deletion strains, locus YDR392W, strain spt3, active compounds read low 0.873 | S. cerevisiae deletion strains, locus YDR502C, strain sam2, active compounds read low 0.989 | S. cerevisiae deletion strains, locus YEL003W, strain gim4, active compounds read low 0.932 | S. cerevisiae deletion strains, locus YEL037C, strain rad23, active compounds read low 0.977 | S. cerevisiae deletion strains, locus YEL061C, strain CIN8 (second series), active compounds read low 0.98 | S. cerevisiae deletion strains, locus YEL061C, strain CIN8, active compounds read low 0.981 | S. cerevisiae deletion strains, locus YER016W, strain bim1, active compounds read low 0.988 | S. cerevisiae deletion strains, locus YER110C, active compounds read low 1.04 | S. cerevisiae deletion strains, locus YER111C, strain swi4, active compounds read low 0.98 | S. cerevisiae deletion strains, locus YER155C, strain BEM2 (second series), active compounds read low 0.947 | S. cerevisiae deletion strains, locus YER155C, strain BEM2, active compounds read low 1.02 | S. cerevisiae deletion strains, locus YER167W, strain BCK2, active compounds read low 0.967 | S. cerevisiae deletion strains, locus YFR010W, strain ubp6, active compounds read low 0.91 | S. cerevisiae deletion strains, locus YGL078C, strain dbp3, active compounds read low 1.02 | S. cerevisiae deletion strains, locus YGL167C, strain pmr1, active compounds read low 1.01 | S. cerevisiae deletion strains, locus YGL227W, strain vid30, active compounds read low 1.01 | S. cerevisiae deletion strains, locus YGL240W, strain doc1, active compounds read low 1.02 | S. cerevisiae deletion strains, locus YGR078C, strain PAC10, active compounds read low 0.98 | S. cerevisiae deletion strains, locus YGR135W, strain pre9, active compounds read low 0.964 | S. cerevisiae deletion strains, locus YGR252W, strain gcn5, active compounds read low 1.02 | S. cerevisiae deletion strains, locus YHR013C, strain ard1, active compounds read low 0.982 | S. cerevisiae deletion strains, locus YHR030C, strain SLT2, active compounds read low 0.945 | S. cerevisiae deletion strains, locus YHR079C, strain IRE1 (second series), active compounds read low 1.02 | S. cerevisiae deletion strains, locus YHR094C, strain hxt1, active compounds read low 1.03 | S. cerevisiae deletion strains, locus YHR129C, strain ARP1, active compounds read low 0.94 | S. cerevisiae deletion strains, locus YHR142W, strain chs7, active compounds read low 0.936 | S. cerevisiae deletion strains, locus YHR200W, strain rpn10, active compounds read low 0.968 | S. cerevisiae deletion strains, locus YIL066C, strain RNR3, active compounds read low 0.921 | S. cerevisiae deletion strains, locus YIL073C, strain SPO22, active compounds read low 0.886 | S. cerevisiae deletion strains, locus YIL125W, strain kgd1, active compounds read low 1.03 | S. cerevisiae deletion strains, locus YIR030C, strain dcg1, active compounds read low 1.01 | S. cerevisiae deletion strains, locus YJL092W, strain hpr5, active compounds read low 0.983 | S. cerevisiae deletion strains, locus YJL095W, strain BCK1, active compounds read low 0.927 | S. cerevisiae deletion strains, locus YJL115W, strain asf1, active compounds read low 1.01 | S. cerevisiae deletion strains, locus YJL129C, strain trk1, active compounds read low 1.01 | S. cerevisiae deletion strains, locus YJL134W, strain LCB3, active compounds read low 0.998 | S. cerevisiae deletion strains, locus YJL154C, strain vps35, active compounds read low 0.997 | S. cerevisiae deletion strains, locus YJL164C, strain tpk1, active compounds read low 0.967 | S. cerevisiae deletion strains, locus YJL166W, strain qcr8, active compounds read low 0.943 | S. cerevisiae deletion strains, locus YJL168C, strain set2, active compounds read low 1.01 | S. cerevisiae deletion strains, locus YJL187C, strain SWE1 (second series), active compounds read low 0.92 | S. cerevisiae deletion strains, locus YJL187C, strain SWE1, active compounds read low 0.967 | S. cerevisiae deletion strains, locus YJR075W, strain HOC1, active compounds read low 0.996 | S. cerevisiae deletion strains, locus YKL068W, active compounds read low 1.02 | S. cerevisiae deletion strains, locus YKL160W, strain elf1, active compounds read low 1.02 | S. cerevisiae deletion strains, locus YKL190W, strain CNB1, active compounds read low 0.967 | S. cerevisiae deletion strains, locus YKR001C, strain vps1, active compounds read low 0.988 | S. cerevisiae deletion strains, locus YKR026C, strain gcn3, active compounds read low 0.983 | S. cerevisiae deletion strains, locus YKR091W, strain srl3, active compounds read low 0.981 | S. cerevisiae deletion strains, locus YLL001W, strain dnm1, active compounds read low 0.959 | S. cerevisiae deletion strains, locus YLL026W, active compounds read low 0.961 | S. cerevisiae deletion strains, locus YLL041C, strain sdh2, active compounds read low 0.993 | S. cerevisiae deletion strains, locus YLR027C, strain aat2, active compounds read low 0.943 | S. cerevisiae deletion strains, locus YLR039C, strain RIC1, active compounds read low 1.11 | S. cerevisiae deletion strains, locus YLR058C, strain SHM2, active compounds read low 0.933 | S. cerevisiae deletion strains, locus YLR102C, strain apc9, active compounds read low 1.03 | S. cerevisiae deletion strains, locus YLR258W, strain gsy2, active compounds read low 0.963 | S. cerevisiae deletion strains, locus YLR262C, strain YPT6 (second series), active compounds read low 0.945 | S. cerevisiae deletion strains, locus YLR262C, strain YPT6, active compounds read low 1.14 | S. cerevisiae deletion strains, locus YLR268W, strain sec22, active compounds read low 0.943 | S. cerevisiae deletion strains, locus YLR320W, strain mms22, active compounds read low 0.917 | S. cerevisiae deletion strains, locus YLR357W, strain rsc2, active compounds read low 0.905 | S. cerevisiae deletion strains, locus YLR370C, strain arc18, active compounds read low 0.978 | S. cerevisiae deletion strains, locus YLR371W, strain rom2, active compounds read low 0.92 | S. cerevisiae deletion strains, locus YLR384C, strain iki3, active compounds read low 0.976 | S. cerevisiae deletion strains, locus YLR418C, strain cdc73, active compounds read low 1.02 | S. cerevisiae deletion strains, locus YML016C, strain PPZ1, active compounds read low 0.954 | S. cerevisiae deletion strains, locus YML032C, strain rad52, active compounds read low 1 | S. cerevisiae deletion strains, locus YML120C, strain ndi1, active compounds read low 1.01 | S. cerevisiae deletion strains, locus YML124C, strain tub3, active compounds read low 1.02 | S. cerevisiae deletion strains, locus YMR078C, strain ctf18, active compounds read low 1.04 | S. cerevisiae deletion strains, locus YMR125W, strain sto1, active compounds read low 1.01 | S. cerevisiae deletion strains, locus YMR129W, active compounds read low 0.993 | S. cerevisiae deletion strains, locus YMR205C, strain PFK2, active compounds read low 0.971 | S. cerevisiae deletion strains, locus YMR223W, strain ubp8, active compounds read low 0.959 | S. cerevisiae deletion strains, locus YMR231W, strain pep5, active compounds read low 0.975 | S. cerevisiae deletion strains, locus YMR263W, strain SAP30, active compounds read low 1 | S. cerevisiae deletion strains, locus YMR307W, strain GAS1, active compounds read low 0.946 | S. cerevisiae deletion strains, locus YNL067W, strain RPL9B, active compounds read low 0.995 | S. cerevisiae deletion strains, locus YNL071W, strain lat1, active compounds read low 0.986 | S. cerevisiae deletion strains, locus YNL233W, strain BNI4, active compounds read low 0.881 | S. cerevisiae deletion strains, locus YNL248C, strain rpa49, active compounds read low 0.963 | S. cerevisiae deletion strains, locus YNL250W, strain rad50, active compounds read low 1.06 | S. cerevisiae deletion strains, locus YNL271C, strain bni1, active compounds read low 1 | S. cerevisiae deletion strains, locus YNL298W, strain CLA4, active compounds read low 1.01 | S. cerevisiae deletion strains, locus YNL307C, strain MCK1, active compounds read low 1.02 | S. cerevisiae deletion strains, locus YNL322C, strain KRE1 (second series), active compounds read low 0.999 | S. cerevisiae deletion strains, locus YNR049C, strain mso1, active compounds read low 0.991 | S. cerevisiae deletion strains, locus YNR052C, strain pop2, active compounds read low 1 | S. cerevisiae deletion strains, locus YOL012C, strain htz1 0.804 | S. cerevisiae deletion strains, locus YOL147C, strain pex11, active compounds read low 1.01 | S. cerevisiae deletion strains, locus YOR001W, strain rrp6, active compounds read low 0.93 | S. cerevisiae deletion strains, locus YOR061W, strain CKA2, active compounds read low 0.924 | S. cerevisiae deletion strains, locus YOR069W, strain VPS5, active compounds read low 0.96 | S. cerevisiae deletion strains, locus YOR080W, strain dia2, active compounds read low 0.963 | S. cerevisiae deletion strains, locus YOR083W, strain WHI5, active compounds read low 0.928 | S. cerevisiae deletion strains, locus YOR106W, strain vam3, active compounds read low 0.907 | S. cerevisiae deletion strains, locus YOR136W, strain idh2, active compounds read low 1.03 | S. cerevisiae deletion strains, locus YOR144C, strain elg1, active compounds read low 1.02 | S. cerevisiae deletion strains, locus YOR184W, strain ser1, active compounds read low 0.971 | S. cerevisiae deletion strains, locus YOR265W, strain rbl2, active compounds read low 0.947 | S. cerevisiae deletion strains, locus YOR270C, strain vph1, active compounds read low 0.952 | S. cerevisiae deletion strains, locus YOR290C, strain snf2, active compounds read low 0.981 | S. cerevisiae deletion strains, locus YOR316C, strain cot1, active compounds read low 1.02 | S. cerevisiae deletion strains, locus YPL055C, strain LGE1, active compounds read low 0.871 | S. cerevisiae deletion strains, locus YPL078C, strain atp4, active compounds read low 1.02 | S. cerevisiae deletion strains, locus YPL106C, strain sse1, active compounds read low 0.901 | S. cerevisiae deletion strains, locus YPL240C, strain hsp82, active compounds read low 0.989 | S. cerevisiae deletion strains, locus YPR119W, strain clb2, active compounds read low 1.04 | S. cerevisiae deletion strains, locus YPR141C, strain kar3, active compounds read low 1.02 | S. cerevisiae deletion strains, locus YPR163C, strain tif3, active compounds read low 1.02 | S. cerevisiae deletion strains, locus YPR167C, strain met16, active compounds read low 0.967 | S. cerevisiae deletion strains, strain wtn01, active compounds read low 0.952
active: S. cerevisiae deletion strains, locus YBL061C, strain skt5, active compounds read low 0.839 | S. cerevisiae deletion strains, locus YBR023C, strain chs3, active compounds read low 0.884 | S. cerevisiae deletion strains, locus YBR231C, strain swc5, active compounds read low 0.864 | S. cerevisiae deletion strains, locus YCL011C, strain gbp2, active compounds read low 0.897 | S. cerevisiae deletion strains, locus YDR069C, strain doa4, active compounds read low 0.811 | S. cerevisiae deletion strains, locus YDR297W, strain sur2, active compounds read low 0.91 | S. cerevisiae deletion strains, locus YER015W, strain faa2, active compounds read low 0.841 | S. cerevisiae deletion strains, locus YGL086W, strain mad1, active compounds read low 0.922 | S. cerevisiae deletion strains, locus YGL173C, strain kem1, active compounds read low 0.817 | S. cerevisiae deletion strains, locus YGL248W, strain PDE1, active compounds read low 0.883 | S. cerevisiae deletion strains, locus YGL253W, strain hxk2, active compounds read low 0.894 | S. cerevisiae deletion strains, locus YHR027C, strain rpn1, active compounds read low 0.749 | S. cerevisiae deletion strains, locus YJL095W, strain BCK1 (second series), active compounds read low 0.918 | S. cerevisiae deletion strains, locus YLR221C, strain rsa3, active compounds read low 0.897 | S. cerevisiae deletion strains, locus YLR342W, strain FKS1, active compounds read low 0.907 | S. cerevisiae deletion strains, locus YMR058W, strain fet3, active compounds read low 0.676 | S. cerevisiae deletion strains, locus YNL209W, strain ssb2, active compounds read low 0.738 | S. cerevisiae deletion strains, locus YOR070C, strain gyp1, active compounds read low 0.905 | S. cerevisiae deletion strains, locus YPL051W, strain arl3, active compounds read low 0.855 | S. cerevisiae strains, strain wild type, active compounds read low 0.889
